Results: PubChem BioAssay (NCI)
Compounds without any hit were thinned out: in the full panel of roughly 83,000, 20% have a hit.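 Each cell line was grown in a 96-well plate and treated with one concentration of compound for 48 hours. Values below 10 were considered active.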 Values without a mark were called inactive. Calls of active or inactive are those of the source.

What was measured:
Assay in all cases: NCI-60 one-dose screen, 48 h (100 = growth as untreated, 0 = no growth, -100 = all killed)
Conditions in all cases: 10 µM unless noted
NCI-H23 lung = tested on: NCI-H23 lung
NCI-H226 lung = tested on: NCI-H226 lung
NCI-H322M lung = tested on: NCI-H322M lung
HOP-62 NSCLC = tested on: HOP-62 NSCLC
NCI-H460 lung = tested on: NCI-H460 lung
HOP-92 NSCLC = tested on: HOP-92 NSCLC
NCI-H522 lung = tested on: NCI-H522 lung
A549/ATCC NSCLC = tested on: A549/ATCC NSCLC
786-0 renal = tested on: 786-0 renal
DU-145 prostate = tested on: DU-145 prostate
K-562 leukemia = tested on: K-562 leukemia
MALME-3M melanoma = tested on: MALME-3M melanoma
MDA-MB-231 breast = tested on: MDA-MB-231 breast
RXF 393 renal = tested on: RXF 393 renal
SF-268 CNS = tested on: SF-268 CNS
SF-295 CNS = tested on: SF-295 CNS
SF-539 CNS = tested on: SF-539 CNS
UACC-257 melanoma = tested on: UACC-257 melanoma
M14 melanoma = tested on: M14 melanoma
COLO 205 colon = tested on: COLO 205 colon

Row | SMILES | growth (NCI-H23 lung) | growth (NCI-H226 lung) | growth (NCI-H322M lung) | growth (HOP-62 NSCLC) | growth (NCI-H460 lung) | growth (HOP-92 NSCLC) | growth (NCI-H522 lung) | growth (A549/ATCC NSCLC) | growth (786-0 renal) | growth (DU-145 prostate) | growth (K-562 leukemia) | growth (MALME-3M melanoma) | growth (MDA-MB-231 breast) | growth (RXF 393 renal) | growth (SF-268 CNS) | growth (SF-295 CNS) | growth (SF-539 CNS) | growth (UACC-257 melanoma) | growth (M14 melanoma) | growth (COLO 205 colon)
1 | CN1CC(=O)N(O)C1(C)c1cccnc1 (centres undefined) | 104% | 94.7% | 98.7% | 95.6% | 105% | 116% | 95.2% | 101% | 99.5% | 115% | 99.4% | 102% | 113% | 106% | 106% | 96.4% | 98.3% | 98.9% | 105% | 
2 | Cc1ccc(S(=O)(=O)F)cc1C(=O)O | 96.5% | 95.8% | 77.6% | 97.7% | 111% | 118% | 85.8% | 98.3% |  | 104% | 109% | 86.8% | 107% |  | 101% | 95.1% | 94% | 93.3% | 110% | 103%
3 | CC[C@]12C=CCN3CC[C@]4(C(=C(C(=O)OC)C1)Nc1cc(OC)c(OC(C)=O)cc14)[C@@H]32 | 20.7% | 34.4% | 39% | 20.5% | 8.27% (active) | 4.72% (active) | -1.97% (active) | 16% | 5.06% (active) | 24.3% | 4.08% (active) | 112% | 19.7% | 37.1% | 19.5% | 20.4% | 11.2% |  | 13.9% | 
4 | [Cl][Hg][c]1cc(Br)cc(Br)c1 | 61.8% | 99.9% | 80% | 31.7% | 32.2% | 11.2% | -30.4% (active) | 68% | 26.3% | 79.3% | 6.31% (active) | 69.8% | 19.8% | -18.3% (active) | 25.6% | 80.2% | 38.9% | 58.5% | 46.1% | 
5 | Clc1cccc(NCOOC2(OOCNc3cccc(Cl)c3)CCCCC2)c1 | 43.6% | 94.7% | 73.7% | 49.5% | 77.2% | -46.3% (active) | 14.7% | 3.1% (active) | 10.8% | 73.3% | -41% (active) | 74.5% | 81.7% | 108% | 73.1% | 74.8% | 16.4% | 87.7% | 60.4% | 
6 | Cc1ccc(C(=O)NCCCOc2ccc(N3C(N)=NC(N)=NC3(C)C)cc2Cl)cc1S(=O)(=O)F | 84.4% | 91.9% | 92.5% | 94.7% | 46.2% | 69.1% | 78.3% | 77.5% | 91% | 126% |  | 70.4% | 98.6% |  | 54.3% | 111% | 54.1% |  | 76.7% | 
7 | N#C[Se]CCN1C(=O)c2ccccc2C1=O | 39.4% | 36.3% | 24.4% | 26.4% | 15.8% | -3.49% (active) | 20.2% | 30.6% | 52% | 35.1% | 26.1% | 17.7% | 55.9% | -9.88% (active) | 20.2% | 6.62% (active) | 33.4% | 7.13% (active) | 25.5% | 
8 | CCCCN(CCCC)P(=O)(Oc1ccccc1)Oc1ccccc1 | 53.7% | 73.9% | 85.1% | 85.8% | 59.9% | 48.3% | 37.9% | 49% | 75% |  | 46.2% | 119% | 69.3% | 55.8% | 84% | 64.5% | 100% | 70.4% | 52.3% | 75.2%
9 | COC(=O)[C@@H](C)C[C@H](Cc1ccccc1)NC(=O)c1cccc([C@@H](C[C@H](C(C)C)N(C)C(=O)[C@@H](NC(=O)[C@H]2CCCCN2C)C(C)C)OC(C)=O)n1 | 38.9% | 68.1% | 47.6% | 23.2% | 7.05% (active) | 53.7% | -22.2% (active) | 14.2% | 14.4% | 10.5% | 7.86% (active) | 77.9% | -4.66% (active) | 46.1% | 30.8% | 6.28% (active) | 2.03% (active) | 49.7% | -10.9% (active) | 
10 | COc1cc(C=Nc2cccc(C(=O)O)c2)ccc1N(CCCl)CCCl | 103% | 92.7% | 100% | 118% | 75.4% | 101% | -3.21% (active) | 96.6% | 105% | 111% | 101% | 84.4% | 106% | 99.4% | 113% | 98.3% | 102% | 85.1% | 104% | 
11 | CCCCCCC(=O)NC1=C(N2CC2)C(=O)C(NC(=O)CCCCCC)=C(N2CC2)C1=O | 33.6% | 75% | 79.5% | 47.2% | 24% | 65.3% | 39.2% | 42.3% | 33.6% | 15.6% | 70.7% | 7.93% (active) | 24.8% | 25.7% | 52.9% | 29.7% | 61.7% | 34.2% | 20.5% | 
12 | COC(=O)[C@@]1(C)CC[C@]2(C)CC[C@]3(C)C4=CC=C5C(=CC(=O)C(O)=C5C)[C@]4(C)CC[C@@]3(C)[C@@H]2C1 | -72.6% (active) | -59.1% (active) | -95.3% (active) | -90.6% (active) | -83% (active) | -86.7% (active) | -78.3% (active) | -92.9% (active) | -90% (active) | -96.7% (active) | -54.4% (active) | -87.3% (active) | -93.4% (active) | -84% (active) | -83.2% (active) | -91.8% (active) | -99.6% (active) | -88.3% (active) | -94% (active) | 
13 | COC(=O)[C@@H](C)C[C@H](Cc1ccccc1)NC(=O)c1csc([C@@H](C[C@H](C(C)C)N(C)C(=O)[C@@H](NC(=O)CN(C)C)C2CC2)OC(C)=O)n1 | 25% | 19.1% | 47.7% | 19.1% | 10.3% | 26.4% |  | 13.5% | 21% | 3.44% (active) | 9.12% (active) | 69.8% | 24.2% | 37.6% | 33.3% | 13.5% | 0.502% (active) | 60.3% | 13% | -72.8% (active)
14 | COC(=O)CCc1c[nH]c2ccc(N(CCCl)CCCl)cc12 | 31.1% | 79% | 95.1% | 47.5% |  | 84.4% | 42.3% | 44% | 24.8% | 33.3% | 70.7% | 71% | 121% | 46.8% | 40.6% | 32.9% | 23.2% | 85.9% | 45.4% | 68.8%
15 | CC(C)COC(C[N+](=O)[O-])C(Cl)(Cl)Cl (centres undefined) | 105% | 107% | 106% | 111% | 108% | 102% |  | 98.1% | 112% | 119% | 99.9% | 123% | 111% | 115% | 105% | 113% | 106% | 96.1% | 105% | 102%
16 | ClCCN(CCCl)c1ccc(OCc2ccccc2)cc1 | 58.7% | 84.6% | 102% | 54.8% | 20.3% | 57.3% |  | 45.7% | 19% | 26.3% | 73.3% | 90.9% | 106% | 82.1% | 36% | 10.3% | 8.54% (active) | 74.2% | 41.9% | 75.9%
